Source: the supplement of paper PMC12067093, “Discovery and optimisation of a covalent ligand for TRIM25 and its application to targeted protein ubiquitination” (Chemical Science, 2025)
The full data set covers some 21,000 targets. This sample favours those with the largest changes.

The targets below were run with Cc1cc(ccc1-c1ccccc1)C(=O)N1CCCN(CC1)C(=O)CCl [compound 10] (assay: probe-labelled cysteine peptide fold change vs DMSO (competition) (log2 fold change); higher = less target engagement (more negative = stronger competition)). Conditions: 10 µM; THP-1; incubation time: 4 h.
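Note: competitive profiling in live THP-1 cells: cysteine peptides tagged with an iodoacetamide desthiobiotin (IA-DTB) probe, intensity after compound treatment relative to DMSO-treated cells.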

UniProt Q8IWZ3, sequence (Q8IWZ3 whole entry, looked up): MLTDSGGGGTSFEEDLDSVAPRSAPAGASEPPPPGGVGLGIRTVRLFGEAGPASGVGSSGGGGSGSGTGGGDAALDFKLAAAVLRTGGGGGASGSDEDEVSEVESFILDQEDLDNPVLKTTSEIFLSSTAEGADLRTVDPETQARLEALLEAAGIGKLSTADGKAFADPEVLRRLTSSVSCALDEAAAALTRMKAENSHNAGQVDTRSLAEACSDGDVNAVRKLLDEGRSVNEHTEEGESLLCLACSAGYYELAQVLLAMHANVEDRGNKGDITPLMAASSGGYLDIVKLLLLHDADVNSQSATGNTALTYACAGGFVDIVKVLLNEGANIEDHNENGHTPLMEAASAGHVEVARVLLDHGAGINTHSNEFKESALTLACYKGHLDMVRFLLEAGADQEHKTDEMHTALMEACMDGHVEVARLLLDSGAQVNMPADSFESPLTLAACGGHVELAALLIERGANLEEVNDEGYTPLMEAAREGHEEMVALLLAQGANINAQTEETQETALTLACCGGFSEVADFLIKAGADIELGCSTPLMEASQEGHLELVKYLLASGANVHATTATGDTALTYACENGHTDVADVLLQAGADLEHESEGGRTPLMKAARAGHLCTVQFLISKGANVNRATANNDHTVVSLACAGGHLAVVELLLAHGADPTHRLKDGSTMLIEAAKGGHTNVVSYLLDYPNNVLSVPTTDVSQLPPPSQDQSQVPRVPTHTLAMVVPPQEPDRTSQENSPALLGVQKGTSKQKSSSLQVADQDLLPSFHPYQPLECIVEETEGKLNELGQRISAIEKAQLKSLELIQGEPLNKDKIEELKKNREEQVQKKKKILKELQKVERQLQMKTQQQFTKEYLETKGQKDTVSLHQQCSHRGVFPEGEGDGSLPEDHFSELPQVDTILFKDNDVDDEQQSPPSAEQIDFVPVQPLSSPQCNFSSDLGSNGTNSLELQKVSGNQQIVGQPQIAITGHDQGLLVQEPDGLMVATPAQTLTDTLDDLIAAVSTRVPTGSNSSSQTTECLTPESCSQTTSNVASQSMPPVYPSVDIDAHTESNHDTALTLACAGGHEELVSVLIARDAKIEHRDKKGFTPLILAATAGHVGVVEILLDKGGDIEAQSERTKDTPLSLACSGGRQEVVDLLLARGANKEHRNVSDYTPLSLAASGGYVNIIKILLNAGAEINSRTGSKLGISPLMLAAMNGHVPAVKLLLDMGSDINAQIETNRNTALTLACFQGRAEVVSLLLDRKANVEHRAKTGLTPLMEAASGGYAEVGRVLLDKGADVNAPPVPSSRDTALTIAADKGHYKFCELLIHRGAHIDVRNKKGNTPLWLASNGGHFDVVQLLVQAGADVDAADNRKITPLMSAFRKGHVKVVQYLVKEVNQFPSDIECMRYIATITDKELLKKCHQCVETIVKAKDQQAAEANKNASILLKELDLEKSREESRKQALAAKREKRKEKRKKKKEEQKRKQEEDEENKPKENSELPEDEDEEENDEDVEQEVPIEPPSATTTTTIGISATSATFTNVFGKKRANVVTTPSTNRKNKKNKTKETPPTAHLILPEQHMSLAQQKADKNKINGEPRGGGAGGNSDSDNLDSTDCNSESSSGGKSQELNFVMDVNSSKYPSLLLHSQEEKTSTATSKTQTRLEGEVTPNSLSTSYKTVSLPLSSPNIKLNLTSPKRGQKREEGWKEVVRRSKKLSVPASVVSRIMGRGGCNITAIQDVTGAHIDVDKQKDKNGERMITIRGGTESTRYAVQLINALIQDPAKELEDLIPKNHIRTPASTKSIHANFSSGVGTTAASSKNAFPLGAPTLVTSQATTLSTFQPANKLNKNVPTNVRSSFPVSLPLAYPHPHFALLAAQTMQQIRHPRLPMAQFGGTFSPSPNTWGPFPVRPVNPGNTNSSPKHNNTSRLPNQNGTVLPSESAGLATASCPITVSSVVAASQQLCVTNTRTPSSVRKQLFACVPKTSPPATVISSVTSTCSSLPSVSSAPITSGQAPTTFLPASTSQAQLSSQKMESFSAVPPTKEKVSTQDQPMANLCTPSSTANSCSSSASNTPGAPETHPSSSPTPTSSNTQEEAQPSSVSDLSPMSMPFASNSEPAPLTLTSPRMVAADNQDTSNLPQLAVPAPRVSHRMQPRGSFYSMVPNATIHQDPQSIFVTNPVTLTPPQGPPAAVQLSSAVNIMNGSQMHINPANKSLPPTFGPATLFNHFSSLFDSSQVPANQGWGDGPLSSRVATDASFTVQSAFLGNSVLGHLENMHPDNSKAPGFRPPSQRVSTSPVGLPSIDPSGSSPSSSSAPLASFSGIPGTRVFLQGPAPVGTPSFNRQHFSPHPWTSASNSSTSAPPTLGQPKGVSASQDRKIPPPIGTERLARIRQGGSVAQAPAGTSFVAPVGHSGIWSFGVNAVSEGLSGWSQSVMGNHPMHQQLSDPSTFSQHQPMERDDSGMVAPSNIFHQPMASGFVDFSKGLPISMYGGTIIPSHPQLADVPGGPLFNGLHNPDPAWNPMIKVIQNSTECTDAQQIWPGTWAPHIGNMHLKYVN
UniProt Q6P6C2, sequence (Q6P6C2 whole entry, looked up): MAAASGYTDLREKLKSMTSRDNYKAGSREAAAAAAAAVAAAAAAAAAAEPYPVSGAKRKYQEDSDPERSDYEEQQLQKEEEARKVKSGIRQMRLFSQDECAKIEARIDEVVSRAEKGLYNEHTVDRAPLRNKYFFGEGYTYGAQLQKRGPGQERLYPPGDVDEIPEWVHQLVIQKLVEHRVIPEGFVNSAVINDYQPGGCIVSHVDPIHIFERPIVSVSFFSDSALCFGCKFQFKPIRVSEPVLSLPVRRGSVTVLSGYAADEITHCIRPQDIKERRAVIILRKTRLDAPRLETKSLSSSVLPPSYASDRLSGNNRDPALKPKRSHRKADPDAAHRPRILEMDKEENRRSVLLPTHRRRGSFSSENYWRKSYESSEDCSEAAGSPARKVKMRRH
UniProt Q9NQW6, sequence (Q9NQW6 whole entry, looked up): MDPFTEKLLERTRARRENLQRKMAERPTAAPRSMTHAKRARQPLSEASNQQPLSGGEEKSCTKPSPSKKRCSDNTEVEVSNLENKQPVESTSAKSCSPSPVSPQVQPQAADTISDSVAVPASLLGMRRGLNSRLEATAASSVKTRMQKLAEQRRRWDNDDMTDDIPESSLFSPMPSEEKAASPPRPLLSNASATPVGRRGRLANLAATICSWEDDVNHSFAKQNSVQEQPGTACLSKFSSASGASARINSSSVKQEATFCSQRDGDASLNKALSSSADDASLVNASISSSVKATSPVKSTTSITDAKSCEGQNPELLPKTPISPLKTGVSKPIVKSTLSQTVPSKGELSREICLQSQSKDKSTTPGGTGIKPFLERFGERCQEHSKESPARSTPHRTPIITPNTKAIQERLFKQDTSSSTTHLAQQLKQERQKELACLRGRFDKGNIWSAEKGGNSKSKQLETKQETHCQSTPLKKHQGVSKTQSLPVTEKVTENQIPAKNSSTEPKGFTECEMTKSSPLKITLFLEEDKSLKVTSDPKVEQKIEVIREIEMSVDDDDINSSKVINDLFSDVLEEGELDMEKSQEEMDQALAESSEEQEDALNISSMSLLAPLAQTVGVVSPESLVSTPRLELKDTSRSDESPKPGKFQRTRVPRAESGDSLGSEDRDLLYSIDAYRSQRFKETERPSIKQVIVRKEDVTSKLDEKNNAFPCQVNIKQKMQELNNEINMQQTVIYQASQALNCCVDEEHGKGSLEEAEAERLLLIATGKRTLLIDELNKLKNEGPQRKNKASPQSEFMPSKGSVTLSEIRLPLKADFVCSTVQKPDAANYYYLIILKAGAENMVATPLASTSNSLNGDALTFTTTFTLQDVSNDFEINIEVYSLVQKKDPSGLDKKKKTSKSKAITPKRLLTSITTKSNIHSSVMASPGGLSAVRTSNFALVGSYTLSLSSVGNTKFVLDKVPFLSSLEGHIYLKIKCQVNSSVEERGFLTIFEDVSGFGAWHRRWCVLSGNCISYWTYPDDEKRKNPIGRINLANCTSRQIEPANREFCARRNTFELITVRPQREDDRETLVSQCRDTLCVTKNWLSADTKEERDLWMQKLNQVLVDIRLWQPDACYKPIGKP
UniProt Q7Z5R6, sequence (Q7Z5R6 whole entry, looked up): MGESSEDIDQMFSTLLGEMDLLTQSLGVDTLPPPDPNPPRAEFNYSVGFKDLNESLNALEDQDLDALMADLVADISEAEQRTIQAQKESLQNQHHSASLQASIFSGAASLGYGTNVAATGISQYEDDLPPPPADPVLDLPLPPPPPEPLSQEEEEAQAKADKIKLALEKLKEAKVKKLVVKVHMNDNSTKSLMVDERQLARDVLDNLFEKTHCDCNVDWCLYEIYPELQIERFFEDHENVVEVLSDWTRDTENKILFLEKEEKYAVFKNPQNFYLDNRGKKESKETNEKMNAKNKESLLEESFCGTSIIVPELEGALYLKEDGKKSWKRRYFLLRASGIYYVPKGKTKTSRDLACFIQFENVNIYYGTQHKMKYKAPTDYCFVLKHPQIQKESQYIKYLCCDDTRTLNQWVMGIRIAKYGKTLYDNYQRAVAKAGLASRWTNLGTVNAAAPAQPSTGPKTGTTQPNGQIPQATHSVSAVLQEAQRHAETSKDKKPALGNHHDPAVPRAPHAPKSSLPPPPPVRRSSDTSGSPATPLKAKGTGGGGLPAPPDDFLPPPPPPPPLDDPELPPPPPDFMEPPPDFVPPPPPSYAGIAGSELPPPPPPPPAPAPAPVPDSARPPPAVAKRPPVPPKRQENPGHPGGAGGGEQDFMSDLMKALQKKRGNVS
UniProt P14550, sequence (P14550 whole entry, looked up): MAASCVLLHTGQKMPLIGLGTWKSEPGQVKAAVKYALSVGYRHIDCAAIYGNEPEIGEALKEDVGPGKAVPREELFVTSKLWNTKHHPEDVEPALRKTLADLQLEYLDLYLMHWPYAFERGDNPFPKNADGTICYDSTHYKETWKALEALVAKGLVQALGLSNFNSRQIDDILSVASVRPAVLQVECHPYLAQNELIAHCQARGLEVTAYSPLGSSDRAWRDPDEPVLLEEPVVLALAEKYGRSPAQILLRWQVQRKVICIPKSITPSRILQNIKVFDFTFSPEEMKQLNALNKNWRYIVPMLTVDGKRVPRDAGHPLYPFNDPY

Target | probe-labelled cysteine peptide fold change
ANKHD1_Q8IWZ3_1716_GGCNITAIQDVTGAHIDVDK (UniProt Q8IWZ3) | 0.183
ANLN_Q9NQW6_1037_INLANCTSR (UniProt Q9NQW6) | -0.121
ASCC3_Q8N3C0_366_KAGEDLEVSEGLMCFDPK (UniProt Q8N3C0) | -0.217
ADK_P55263_160_SLIANLAAANCYKK (UniProt P55263) | -0.309
APBB1IP_Q7Z5R6_401_YLCCDDTR (UniProt Q7Z5R6) | -0.318
ATM_Q13315_1396_ATFAYISNCHK (UniProt Q13315) | -1.94
ALDH9A1_P49189_355_VLCGGDIYVPEDPK (UniProt P49189) | -0.105
ARPC1B_O15143_227_VAWVSHDSTVCLADADKK (UniProt O15143) | 0.103
ATRX_P46100_235_WCAEGGNLICCDFCHNAFCK (UniProt P46100) | 0.0337
ADAM10_O14672_222_NTCQLYIQTDHLFFK (UniProt O14672) | 0.033
ANKRD17_O75179_564_AGADIELGCSTPLMEAAQEGHLELVK (UniProt O75179) | 0.0101
AGL_P35573_486_ELICWGDSVK (UniProt P35573) | 0.0938
ARNT_P27540_269_CGSSSVDPVSVNR (UniProt P27540) | -0.375
ATP5F1A_P25705_244_KLYCIYVAIGQK (UniProt P25705) | -1.08
ATP6V0A1_Q93050_58_RCEEMDR (UniProt Q93050) | 0.102
ATRX_P46100_1531_CPITTK (UniProt P46100) | -0.402

Target | probe-labelled cysteine peptide fold change
ARHGEF6_Q15052_530_IVVHCNNNQDFQEWLEQLNR (UniProt Q15052) | 0.0109
ACTR3B_Q9P1U1_408_DYEEYGPSICR (UniProt Q9P1U1) | 0.154
ARL6IP4_Q66PJ3-3_220_NCSASTSQER (UniProt Q66PJ3) | -0.274
ADAR_P55265_851_CFNTLTNSFQPSLLGR (UniProt P55265) | -0.0671
AKR1A1_P14550_46_HIDCAAIYGNEPEIGEALKEDVGPGK (UniProt P14550) | -0.393
ALKBH5_Q6P6C2_100_LFSQDECAK (UniProt Q6P6C2) | -0.000108
AP2B1_P63010_565_PLISEETDLIEPTLLDELICHIGSLASVYHKPPNAFVEGSHGIHR (UniProt P63010) | 0.119
ATL2_Q8NHH9_293_HIHNCFSNLGCFLLPHPGLK (UniProt Q8NHH9) | -0.0463
APOOL_Q6UXV4_74_TATGCYIGWCK (UniProt Q6UXV4) | -0.823
ANKFY1_Q9P2R3_742_AIDENNEPTACFLIR (UniProt Q9P2R3) | -0.0754
ACTR3_P61158_8+12_LPACVVDCGTGYTK (UniProt P61158) | -0.243
AKR1B1_P15121_45_HIDCAHVYQNENEVGVAIQEK (UniProt P15121) | 0.0652
ALDH3A2_P51648_226_DCDLDIVCR (UniProt P51648) | -0.0334
ATP6V1B2_P21281_425_DHADVSNQLYACYAIGK (UniProt P21281) | 0.162
AKR1B1_P15121_304_VCALLSCTSHK (UniProt P15121) | -0.547

Same assay, conditions: 50 µM; THP-1; incubation time: 4 h

Target | probe-labelled cysteine peptide fold change
ANKHD1_Q8IWZ3_1716_GGCNITAIQDVTGAHIDVDK (UniProt Q8IWZ3) | 0.0508
ANLN_Q9NQW6_1037_INLANCTSR (UniProt Q9NQW6) | -0.171
ASCC3_Q8N3C0_366_KAGEDLEVSEGLMCFDPK (UniProt Q8N3C0) | -0.375
ADK_P55263_160_SLIANLAAANCYKK (UniProt P55263) | -1.01
APBB1IP_Q7Z5R6_401_YLCCDDTR (UniProt Q7Z5R6) | -0.372
ATM_Q13315_1396_ATFAYISNCHK (UniProt Q13315) | -2.52
ALDH9A1_P49189_355_VLCGGDIYVPEDPK (UniProt P49189) | 0.0431
ARPC1B_O15143_227_VAWVSHDSTVCLADADKK (UniProt O15143) | -0.0807
ATRX_P46100_235_WCAEGGNLICCDFCHNAFCK (UniProt P46100) | -0.0739
ADAM10_O14672_222_NTCQLYIQTDHLFFK (UniProt O14672) | 0.208
ANKRD17_O75179_564_AGADIELGCSTPLMEAAQEGHLELVK (UniProt O75179) | -0.0606
AGL_P35573_486_ELICWGDSVK (UniProt P35573) | 0.033
ARNT_P27540_269_CGSSSVDPVSVNR (UniProt P27540) | -0.756
ATP5F1A_P25705_244_KLYCIYVAIGQK (UniProt P25705) | 0.236
ATP6V0A1_Q93050_58_RCEEMDR (UniProt Q93050) | 0.183
ATRX_P46100_1531_CPITTK (UniProt P46100) | -1.05

Target | probe-labelled cysteine peptide fold change
ARHGEF6_Q15052_530_IVVHCNNNQDFQEWLEQLNR (UniProt Q15052) | 0.158
ACTR3B_Q9P1U1_408_DYEEYGPSICR (UniProt Q9P1U1) | 0.0944
ARL6IP4_Q66PJ3-3_220_NCSASTSQER (UniProt Q66PJ3) | -0.819
ADAR_P55265_851_CFNTLTNSFQPSLLGR (UniProt P55265) | 0.166
AKR1A1_P14550_46_HIDCAAIYGNEPEIGEALKEDVGPGK (UniProt P14550) | -1.14
ALKBH5_Q6P6C2_100_LFSQDECAK (UniProt Q6P6C2) | 0.012
AP2B1_P63010_565_PLISEETDLIEPTLLDELICHIGSLASVYHKPPNAFVEGSHGIHR (UniProt P63010) | -0.142
ATL2_Q8NHH9_293_HIHNCFSNLGCFLLPHPGLK (UniProt Q8NHH9) | -0.137
APOOL_Q6UXV4_74_TATGCYIGWCK (UniProt Q6UXV4) | -1.75
ANKFY1_Q9P2R3_742_AIDENNEPTACFLIR (UniProt Q9P2R3) | -0.213
ACTR3_P61158_8+12_LPACVVDCGTGYTK (UniProt P61158) | -0.313
AKR1B1_P15121_45_HIDCAHVYQNENEVGVAIQEK (UniProt P15121) | -0.0317
ALDH3A2_P51648_226_DCDLDIVCR (UniProt P51648) | -0.00592
ATP6V1B2_P21281_425_DHADVSNQLYACYAIGK (UniProt P21281) | 0.207
AKR1B1_P15121_304_VCALLSCTSHK (UniProt P15121) | -2.08
